Shown are actives, neighbours in structure and some others; about 1.4% of the full set was active somewhere.
BCLXL inh: inhibitors of human Bcl-xL, primary screen, biochemical, fluorescence polarization, HTS; GST-Bcl-xL / FITC-Bim BH3 peptide fluorescence polarization; Bcl-2-like protein 1 (Homo sapiens), Q07817; AID 2129, 2009; inhibition, % at 10.9 µM; 320,000 tested, 0.7% active;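 active = inhibition above the mean of all tested compounds plus 3 SD, cutoff set per campaign, cut at about 30% in these data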;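 note: inhibitors lower millipolarization by displacing the labeled peptide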
Target sequence (Q07817 whole entry, looked up): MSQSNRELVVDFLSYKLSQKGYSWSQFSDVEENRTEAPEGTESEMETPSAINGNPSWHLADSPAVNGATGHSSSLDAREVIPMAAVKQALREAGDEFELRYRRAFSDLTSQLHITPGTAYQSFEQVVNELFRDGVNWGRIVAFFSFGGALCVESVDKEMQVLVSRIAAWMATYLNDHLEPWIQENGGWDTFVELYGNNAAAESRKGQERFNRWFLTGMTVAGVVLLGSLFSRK
MEX-5 binding: MEX-5 zinc finger RNA-binding disruptors – biochemical, C. elegans, fluorescence polarization, MLPCN library, primary screen | 300,000 tested, 0.38% active | activity score (negative = inhibition of binding), % at 10 µM | Zinc finger protein mex-5 (Caenorhabditis elegans), Q9XUB2 | MEX-5/FITC-TCR2 RNA binding; hits give low values;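 active = inhibition past about -25% in most replicates, and total fluorescence under double the plate's negative control median, limit read from the data; inconclusive = replicates evenly split on the limit, or fluorescence at least double controls; inactive = too little inhibition in most replicates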
MCL1-BIM inh: inhibitors of MCL1 binding to BIM-BH3, primary screen, biochemical, fluorescence polarization | Induced myeloid leukemia cell differentiation protein Mcl-1 (Homo sapiens), Q07820 | GST-MCL1 / FITC-Bim-BH3 fluorescence polarization | inhibition, % at 10.9 µM | 320,000 tested, 0.68% active | AID 2057, 2009;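 active = inhibition above the mean inhibition of all tested compounds plus 3 SD, set per campaign, cut at about 40% in these data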;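 note: higher means more loss of mP so more displacement of Bim peptide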
eLon inh: inhibitors of E. coli Lon protease, primary screen, biochemical, fluorescence polarization. P0A9M0. purified E. coli Lon protease. inhibition, % at 7.94 µM. 360,000 tested, 0.42% active. AID 602123, 2011; in the data active = inhibition above about 13%, passing the limit was not always enough
GLD-1 TGE inh: GLD-1/TGE RNA complex disruptors, primary screen, biochemical, fluorescence polarization. purified GLD-1 + fluorescein TGE RNA. inhibition, % at 5.96 µM. 320,000 tested, 0.44% active. AID 2280, 2010;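 active = percent inhibition above a per-plate cutoff, the plate mean of test compounds plus 3 SD, cut at about 30% in these data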
Target sequence (Q17339 whole entry, looked up): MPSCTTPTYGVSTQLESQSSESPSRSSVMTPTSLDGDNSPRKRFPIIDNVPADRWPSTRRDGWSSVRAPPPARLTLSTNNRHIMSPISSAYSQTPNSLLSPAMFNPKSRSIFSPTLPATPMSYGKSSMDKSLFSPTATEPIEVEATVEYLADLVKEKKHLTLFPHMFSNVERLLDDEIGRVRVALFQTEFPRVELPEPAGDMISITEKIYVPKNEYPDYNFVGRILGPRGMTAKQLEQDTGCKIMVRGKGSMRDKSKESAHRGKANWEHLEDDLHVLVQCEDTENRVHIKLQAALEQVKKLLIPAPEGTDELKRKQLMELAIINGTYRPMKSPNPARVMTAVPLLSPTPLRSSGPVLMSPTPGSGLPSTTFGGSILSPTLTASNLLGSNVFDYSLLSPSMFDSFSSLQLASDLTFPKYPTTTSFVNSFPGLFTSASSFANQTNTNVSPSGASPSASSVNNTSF
Bcl-xL conf: Bcl-xL inhibitors blocking Bim BH3 binding, confirmation, counter-screen for MCL1 inhibitor project, biochemical, fluorescence polarization; shares compounds with MCL1-BIM inh; GST-Bcl-xL / FITC-Bim BH3 peptide FP binding; inhibition, % at 10.9 µM; 1,700 tested, 54% active;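 active = inhibition above a cutoff equal to the mean inhibition of all tested compounds plus 3 SD, cut at about 30% in these data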
MCL1 inh confirm: inhibitors of MCL1 binding to BIM-BH3, confirmation, biochemical, fluorescence polarization, triplicate; shares compounds with MCL1-BIM inh; GST-MCL1 / FITC-Bim-BH3 fluorescence polarization; inhibition, % at 10.9 µM; 1,700 tested, 61% active;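 active = inhibition above the average of all tested compounds plus 3 SD, cut at about 40% in these data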
Of the large screens only hits and unclear results are named; the others gave an inactive call (follow-up assays come after a bar, where shown).

O=C(COC(=O)c1ccc(O)cc1O)NC12CC3CC(CC(C3)C1)C2	BCLXL inh 139.1, MCL1-BIM inh 157.7, GLD-1 TGE inh 99.8 (no result: MEX-5 binding) | Bcl-xL conf inactive | MCL1 inh confirm inactive
CCc1ccc(NC(=O)C2CCN(S(=O)(=O)c3cnc[nH]3)CC2)cc1	none
Cc1cccc(-n2c(O)c(C=Nc3ccc4c(c3)OCO4)c3ccccc3c2=O)n1	MEX-5 binding -36.5, MCL1-BIM inh 40.4 | Bcl-xL conf inactive | MCL1 inh confirm inactive
Cc1ccnc(NS(=O)(=O)c2ccc(NC(=O)c3cccc(Cl)c3)cc2)n1	none (no result: BCLXL inh, MEX-5 binding, MCL1-BIM inh, GLD-1 TGE inh)
CC1=C(C#N)c2nc(N)c(C#N)c(C)c2/C1=C\c1ccc(C)cc1	none (no result: eLon inh)
O=C(CN1CCOCC1)NNC(=S)Nc1ccc(Cl)cc1	MCL1-BIM inh 55 | Bcl-xL conf inactive | MCL1 inh confirm inactive
Cn1nc(-c2ccccc2)c2nc3ccccc3nc21	BCLXL inh 55.6, MEX-5 binding inconclusive, MCL1-BIM inh 55.4 | Bcl-xL conf 101.5 | MCL1 inh confirm 111.1
COc1ccc(NC(=O)CN(C)C(=O)c2cccc(-n3cccc3)c2)cc1	MCL1-BIM inh 48 | Bcl-xL conf inactive | MCL1 inh confirm inactive
Cc1ccc(N(CC(=O)NCc2ccco2)C(=O)CNS(=O)(=O)c2ccccc2)c(C)c1	MCL1-BIM inh 42.4 | Bcl-xL conf inactive | MCL1 inh confirm inactive
C=CCN1C(=O)C2(OCCCO2)c2ccccc21	none
CC(C(=O)Nc1ccc(O)cc1C(=O)O)N1C(=O)/C(=C\c2cccs2)SC1=S (stereo unspecified)	MCL1-BIM inh 58 | Bcl-xL conf inactive | MCL1 inh confirm inactive
O=C1C2C3C=CC(C3)C2C(=O)N1c1ccccc1 (stereo unspecified)	none
O=C(NCCc1cn2cccnc2n1)C1CCC(=O)N(Cc2ccccc2F)C1 (stereo unspecified)	none (no result: BCLXL inh, MEX-5 binding, MCL1-BIM inh, GLD-1 TGE inh)
CCc1nc2ccc(C(=O)N3CCN(C(C)=O)CC3)cn2c1N(C=O)Cc1ccc(OC)cc1	none (no result: BCLXL inh, MEX-5 binding, MCL1-BIM inh, GLD-1 TGE inh)
O=c1oc2c3c4c(cc2c(C(F)(F)F)c1CCN1CCOCC1)CCCN4CCC3	BCLXL inh 107, MEX-5 binding inconclusive, MCL1-BIM inh 122, GLD-1 TGE inh 65 | Bcl-xL conf 107 | MCL1 inh confirm 116
O=C(c1cc(-c2ccco2)nn1-c1cccc(Cl)c1)N1CCCCC1	MCL1-BIM inh 70 | Bcl-xL conf inactive | MCL1 inh confirm 65
N#Cc1c(N2CCCC(O)C2)nc(N)c2c(N)nc3c(c12)CC(=O)N3C12CC3CC(CC(C3)C1)C2 (stereo unspecified)	MCL1-BIM inh 54.4, eLon inh 35.1 (no result: MEX-5 binding) | Bcl-xL conf inactive | MCL1 inh confirm inactive
O=C1[C@@H]2Cc3c([nH]c4ccccc34)C(c3cccc([N+](=O)[O-])c3)N2C(=O)CN1C1CCN(Cc2ccccc2)CC1 (stereo partly specified)	none
COc1c(-c2ccc(O)cc2)oc2cc(O)cc(O)c2c1=O	MCL1-BIM inh 43 (no result: MEX-5 binding) | Bcl-xL conf inactive | MCL1 inh confirm 86
COc1ccc2c(c1)c(CC(=O)OCC(=O)O)c(C)n2C(=O)c1ccc(Cl)cc1	MCL1-BIM inh 82.3 | Bcl-xL conf inactive | MCL1 inh confirm inactive
OC(c1cccc(Cl)c1)c1ncc(-c2ccc(Oc3ccccc3)cc2)[nH]1 (stereo unspecified)	none (no result: BCLXL inh, MEX-5 binding, MCL1-BIM inh, GLD-1 TGE inh)
COc1cc2c(cc1OC)C(COc1ccc([N+](=O)[O-])cc1)N(C(C)=O)CC2 (stereo unspecified)	none
O=C(O)c1ccc(S(=O)(=O)Nc2ccc(O)c(Sc3nc4ccccc4s3)c2)cc1	MCL1-BIM inh 43 | Bcl-xL conf inactive | MCL1 inh confirm 59
COC/C=C/C1=CC2=CC(=O)C(C)(OC(=O)c3cccs3)C(=O)C2=CO1 (stereo unspecified)	none (no result: eLon inh)
O=C(O)c1ccc(N=Nc2c(O)ccc3ncccc23)cc1	MCL1-BIM inh 50.6 | Bcl-xL conf 40.4 | MCL1 inh confirm 58.9
COc1ccc(NC(=O)c2cc3ccccc3o2)cn1	none
O=C(CCCN1C(=O)/C(=C/c2ccco2)SC1=S)Nc1ccccc1C(=O)O	BCLXL inh 40, MCL1-BIM inh 83 | Bcl-xL conf 39 | MCL1 inh confirm 73
Cc1ccc(C)c(S(=O)(=O)Nc2ccc3oc(C)c(C(=O)O)c3c2)c1	MCL1-BIM inh 42 | Bcl-xL conf inactive | MCL1 inh confirm 60
CCCCC1=CC2=C(c3ccco3)C(=O)C(C)(OC(=O)c3ccc(OC)cc3)C(=O)C2=CN1CCCOC(C)C (stereo unspecified)	BCLXL inh 63.4, MCL1-BIM inh 65.4, GLD-1 TGE inh 50.9 | Bcl-xL conf 72.4 | MCL1 inh confirm 90.5
CCCCC1=CC2=C(c3ccco3)C(=O)C(C)(OC(=O)c3ccc(OC)cc3)C(=O)C2=CN1c1ccccc1 (stereo unspecified)	BCLXL inh 49.0, MCL1-BIM inh 49.5, GLD-1 TGE inh 43.5 | Bcl-xL conf inactive | MCL1 inh confirm inactive
O=C1c2cccc3c([N+](=O)[O-])ccc(c23)C(=O)N1O	BCLXL inh 57, MCL1-BIM inh 48 | Bcl-xL conf 43 | MCL1 inh confirm 58
O=C(CSc1ccccn1)Nc1ccc2c(c1)C(=O)c1ccccc1C2=O	MCL1-BIM inh 54.9 | Bcl-xL conf inactive | MCL1 inh confirm 60.4
O=C(O)C1=C[C@H](c2coc3ccccc3c2=O)C[C@H](OCCCCO)O1	MCL1-BIM inh 59.4 | Bcl-xL conf inactive | MCL1 inh confirm inactive
O=C1CC[C@@H](C(=O)N2CSC[C@@H]2C(=O)Nc2cccc(C(F)(F)F)c2)N1	none (no result: BCLXL inh, MEX-5 binding, MCL1-BIM inh, GLD-1 TGE inh)
O=C(O)c1cccc(-n2cccc2/C=C/[N+](=O)[O-])c1	BCLXL inh 44, MEX-5 binding -36, MCL1-BIM inh 72 | Bcl-xL conf 41 | MCL1 inh confirm 58
CN(Cc1ccccc1)C(=O)c1ccc(Nc2nc(C(N)Cc3ccc(C(F)(F)F)cc3)cs2)nc1 (stereo unspecified)	none (no result: BCLXL inh, MEX-5 binding, MCL1-BIM inh, GLD-1 TGE inh)
COc1ccc(OC)c(N2C(=O)[C@@H]3C(c4ccccc4Cl)=NO[C@@H]3C2=O)c1	MCL1-BIM inh 52.6 | Bcl-xL conf inactive | MCL1 inh confirm inactive
COCCCN(Cc1cc(OC)c(OC)c(OC)c1)C(=S)Nc1cccc(Cl)c1	none (no result: BCLXL inh, MEX-5 binding, MCL1-BIM inh, GLD-1 TGE inh)
COC(=O)N(C)C[C@H]1OCc2cnnn2CCCC(=O)N([C@H](C)CO)C[C@H]1C	none (no result: BCLXL inh, MEX-5 binding, MCL1-BIM inh, GLD-1 TGE inh)
C=CCOc1c(Br)cc(C2C3=C(CCCC3=O)N(C)C3=C2C(=O)CCC3)cc1OCC	MCL1-BIM inh 43.0 | Bcl-xL conf inactive | MCL1 inh confirm inactive

Screening data (PubChem)
